From the supplement of paper PMC6555819 come the findings set out here.

Common to all, as to test: PBM binding z-score (relative to random genomic background probes); higher = stronger binding; sequences stand for … in GC…GCGATTGACAGCGTAGAATGAAGG
The test system of assay [1] is FXR:RXRa (NR concentration 270 nM, RXRa partner concentration 90 nM). The procedure, abridged:
(§1)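 Ligand-free nuclear receptor dimers were applied to custom Agilent 4×180K protein-binding microarrays whose double-stranded probes carried direct-repeat seeds, single-nucleotide variants, half-site ablations and random human genomic background sequences in 34-nt variable regions. Incubation lasted 1 h. Binding z-scores were computed against the random background probes from regression-normalized fluorescence.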

The test system of assay [2] is LXRa:RXRa (NR concentration 270 nM, RXRa partner concentration 90 nM). The procedure, abridged: as §1
In assay [3] the test system is LXRa homodimer (NR concentration 270 nM). Put shortly: as §1
Assay [4] deals with LXRb:RXRa (NR concentration 270 nM, RXRa partner concentration 90 nM). The procedure, abridged:
as §1

Assay [5] concerns LXRb homodimer (NR concentration 270 nM). Put shortly:
as §1

Assay [6] relates to PPARa:RXRa (NR concentration 270 nM, RXRa partner concentration 90 nM). The procedure, abridged: as §1
Assay [7] relates to PPARg:RXRa (NR concentration 180 nM, RXRa partner concentration 90 nM). Put shortly:
as §1

Assay [8] has as its system PPARg:RXRa 270nM:90nM, anti-RXR (NR concentration 270 nM, RXRa partner concentration 90 nM). Put shortly: as §1
In assay [9] the test system is PPARg:RXRa 30nM:10nM, anti-RXR (NR concentration 30 nM, RXRa partner concentration 10 nM). The procedure, abridged:
as §1

Assay [10] deals with PPARg:RXRa 90nM:30nM, anti-RXR (NR concentration 90 nM, RXRa partner concentration 30 nM). Put shortly: as §1
The test system of assay [11] is PPARg:RXRa DBDmut IVT, anti-RXR (DBD mutation: RXRa K156A/R161A, NR concentration 270 nM, RXRa partner concentration 90 nM). Put shortly:
as §1

Assay [12] relates to PPARg:RXRa IVT, anti-PPARg (NR concentration 270 nM, RXRa partner concentration 90 nM). Put shortly: as §1
Assay [13] has as its system PPARg DBDmut:RXRa IVT, anti-PPARg (DBD mutation: PPARg1 K132A/R137A, NR concentration 270 nM, RXRa partner concentration 90 nM). Put shortly: as §1
Assay [14] has as its system PPARg DBDmut IVT, anti-PPARg (DBD mutation: PPARg1 K132A/R137A, NR concentration 270 nM). Put shortly: as §1
Assay [15] deals with PPARg homodimer (NR concentration 180 nM). Put shortly:
as §1

Assay [16] deals with PXR:RXRa (NR concentration 270 nM, RXRa partner concentration 90 nM). Put shortly:
as §1

Assay [17] concerns PXR homodimer (NR concentration 270 nM). Put shortly: as §1
Assay [18] has as its system RARa:RXR (NR concentration 270 nM, RXRa partner concentration 90 nM). The procedure, abridged:
as §1

Assay [19] deals with RARa homodimer (NR concentration 270 nM). The procedure, abridged:
as §1

In assay [20] the test system is RARb:RXRa (NR concentration 270 nM, RXRa partner concentration 90 nM). Put shortly: as §1

As for GGAACGAGGGAAAAGTTGATAGCATCTGTCGACG, the PBM binding z-score in assay [1] is -0.286; in assay [2], -0.349; in assay [3], -0.321; in assay [4], -0.59; in assay [5], -0.568; in assay [6], 1.15. Further, the PBM binding z-score in assay [7] was 2.04; in assay [8] it was 3.68; in assay [9], 1.71; in assay [10], 3.49; in assay [11] it was -0.174; in assay [12], 0.0196. In addition, the PBM binding z-score in assay [13] was -0.986; in assay [14] it was -1.13; in assay [15], -0.562; in [16], -0.557; in assay [17], -0.343; in assay [18], -0.659. Besides, the results for the PBM binding z-score in [19] and in assay [20] were -0.0387 and -0.212, respectively.
For the sequence GCATATAGGTAATAGAAGGTGAAAGTCCGATTGT, the PBM binding z-score in assay [1] was 0.555; in assay [2], 1.95; in assay [3], 0.235; in [4] it was 0.582; in [5] it was -0.597; in [6], 1.78. Moreover, the PBM binding z-score in assay [7] was found to be 1.24; in assay [8], 1.35; in assay [9], 0.321; in assay [10], 0.9; in [11], 3.98; in assay [12], 3.21. Further, the PBM binding z-score was 0.445 in assay [13]; 0.104 in [14]; 0.675 in assay [15]; 0.246 in assay [16]; 0.153 in assay [17]; 0.961 in assay [18]. For the same sequence, the PBM binding z-score is 0.689 in [19] and 0.402 in [20].
As for ATCGAAAGGTCGAAGGCGAGTATACCCACCCGAA, the PBM binding z-score in assay [1] was 4.01; in [2] it was 3.3; in [3], 0.25; in assay [4], 2.4; in assay [5], 0.608; in assay [6], 3.71. The PBM binding z-score in assay [7] was 2.33; in assay [8], 2.5; in assay [9], 0.887; in assay [10] it was 1.49; in [11] it was -0.0271; in [12] it was 1.19. The PBM binding z-score in assay [13] was 0.286; in assay [14], 0.268; in assay [15], 1.03; in [16] it was 2.14; in assay [17] it was -0.132; in assay [18], 2.87. Moreover, the PBM binding z-score turned out to be 0.519 in [19] and 3.57 in assay [20].
For the sequence CAAACTAGGTCCAGAGGTCAAAGTCCGCTTCCCG, the PBM binding z-score was 4.77 in [1]; 5.55 in assay [2]; 5.71 in assay [3]; 5.03 in assay [4]; 1.62 in assay [5]; 5.29 in assay [6]. The PBM binding z-score came out at 5.18 in [7]; 6.22 in assay [8]; 4.37 in assay [9]; 6.29 in [10]; 2.96 in assay [11]; 3.98 in [12]. For the same sequence, the PBM binding z-score was determined as 0.89 in assay [13]; 0.535 in assay [14]; 3.29 in assay [15]; 5.47 in assay [16]; 2.58 in assay [17]; 5.5 in [18]. The PBM binding z-score in assay [19] was 0.452; in assay [20], 4.11.
In the case of ACTAGCAGGCCAAGGGTCACTAAAGATTAGTCCG, the PBM binding z-score in [1] is 2.25; in assay [2] it was 3.51; in assay [3], -0.00755; in assay [4], 2.66; in assay [5], -0.174; in [6] it was 4.34. Also, the PBM binding z-score in assay [7] turned out to be 8.06; in assay [8], 7.21; in assay [9], 6.64; in [10], 7.61; in [11], 1.3; in assay [12] it was 3.86. In addition, the PBM binding z-score in [13] is 0.0188; in [14], -0.44; in assay [15], 2; in [16], 3; in assay [17], -0.139; in assay [18] it was 3.97. Also, the PBM binding z-score in assay [19] stood at 0.15; in [20], 3.42.
In the case of ACTATTCGTTGAGACGAGGGCAACCGATAGGTTG, the PBM binding z-score in assay [1] was 0.146; in assay [2], -0.0079; in assay [3], -0.194; in assay [4], 0.132; in [5], 0.215; in assay [6] it was 0.431. Further, the PBM binding z-score turned out to be 0.548 in assay [7]; 0.366 in assay [8]; 0.255 in [9]; 0.115 in [10]; 0.199 in assay [11]; 0.823 in [12]. The PBM binding z-score worked out at 1.01 in assay [13]; 0.89 in assay [14]; 0.322 in assay [15]; 0.447 in [16]; 0.0808 in [17]; 0.403 in assay [18]. For the same sequence, the PBM binding z-score came out at 0.418 in assay [19] and 0.886 in assay [20].
Consider CCGACTGGGGCAGTAAGGTTACCATACCATCCGG, for which the PBM binding z-score was 0.252 in assay [1]; -0.0103 in assay [2]; -0.54 in assay [3]; -0.134 in [4]; -0.789 in [5]; 1.16 in assay [6]. Further, the PBM binding z-score in [7] is 1.03; in assay [8], 1.17; in assay [9], -0.0768; in [10], 0.343; in assay [11], 2.7; in assay [12], 2.69. Moreover, the PBM binding z-score in assay [13] is -1.07; in assay [14], -1.44; in assay [15], 0.0978; in assay [16], 0.28; in [17] it was -0.0319; in assay [18], 0.762. Further, the results for the PBM binding z-score in [19] and in [20] were -0.538 and 1.34, respectively.
